To fix the notation:
B1: Caulobacter ParB omega fusion; a variant is named by its letters at X, in order, B8GW30 (parent)
chain: MESVVVGEPGMSEGRRGLGRGLSALLGEVDAAPAQAPGEQLGGSREAPIEILQRNPDQPRRTFREEDLEDLSNSIREKGVLQPILVRPSPDTAGEYQIVAGERAWRAAQRAGLKTVPIMVRELDDLAVLEIGIIENVQRADLNVLEEALSYKVLMEKFERTQENIAQTIGKSXSHVANXMRLLXLPDEVQSYLVSGELTAXHARAIAAAADPVALAKQIIEGGLSVRETEALARKAPNLSAGKSKGGRPPRVKDTDTQALESDLSSVLGLDVSIDHRGSTGTLTITYATLEQLDDLCNRLTRGI

Over roughly 81,000 sequences, “one-hybrid fitness for binding NBS DNA” has its median near -0.1; the highest 2% begin near 0.36. The list comes from a sample in which the highest values are over-represented; it also holds similar and randomly drawn sequences.

Variants of B1 are the subject of this test. Kind of test: one-hybrid fitness for binding NBS DNA (the Noc-binding site; scaled: cognate 1, non-cognate 0); higher = stronger binding. Conditions: with NBS DNA site. In outline:
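The reporter was HIS3, with the binding site 19 bp from the promoter, in E. coli USO used for bacterial one-hybrid selection of Caulobacter ParB libraries with four specificity codons randomised. Growth was on M9 lacking histidine, with 0.1 mM IPTG and 5 mM 3-AT, for 48 hours at 37°C. Illumina sequencing covered plasmids before and after selection; three replicate libraries were pooled and variants with under 10 reads dropped. A fitness score is the log change in variant-to-wild-type read ratio, rescaled to the cognate and non-cognate references.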
As to RKGS, the “one-hybrid fitness for binding NBS DNA” value amounted to 0.576. Take RAGS: the “one-hybrid fitness for binding NBS DNA” value turned out to be 0.466.

RTGN: the “one-hybrid fitness for binding NBS DNA” value is at most 0.2. For RHGN, the “one-hybrid fitness for binding NBS DNA” value is at most 0.2.

RTGD: the “one-hybrid fitness for binding NBS DNA” value was at most 0.2. With RHGD, the “one-hybrid fitness for binding NBS DNA” value was at most 0.2. For RAGN, the “one-hybrid fitness for binding NBS DNA” value is at most 0.2.

Turning to RTGS, the “one-hybrid fitness for binding NBS DNA” value amounted to 0.491.

For the variant LATQ, the “one-hybrid fitness for binding NBS DNA” value is at most 0.2. With NNCL, the “one-hybrid fitness for binding NBS DNA” value is at most 0.2. Consider PCCV, for which the “one-hybrid fitness for binding NBS DNA” value is at most 0.2. For the variant VENS, the “one-hybrid fitness for binding NBS DNA” value was at most 0.2. As to FMGS, the “one-hybrid fitness for binding NBS DNA” value is at most 0.2. For DHPH the value was at most 0.2; for KDLT, at most 0.2.

In the case of ENHG, the “one-hybrid fitness for binding NBS DNA” value is at most 0.2. As for NCII, the “one-hybrid fitness for binding NBS DNA” value is at most 0.2. SQRK: the “one-hybrid fitness for binding NBS DNA” value was at most 0.2. Take MVPG: the “one-hybrid fitness for binding NBS DNA” value is at most 0.2.

Regarding RCGS, the “one-hybrid fitness for binding NBS DNA” value was determined as 0.482. For RPGS, the “one-hybrid fitness for binding NBS DNA” value is at most 0.2.

RFGS: the “one-hybrid fitness for binding NBS DNA” value is at most 0.2. In the case of GNMC, the “one-hybrid fitness for binding NBS DNA” value is at most 0.2. For the variant FFRR, the “one-hybrid fitness for binding NBS DNA” value is at most 0.2. As to NETT, the “one-hybrid fitness for binding NBS DNA” value was at most 0.2.

On to VRYR, for which the “one-hybrid fitness for binding NBS DNA” value was determined as 0.239. For VRKR the value was 0.62.

VRDR: the “one-hybrid fitness for binding NBS DNA” value was at most 0.2. Regarding VCKR, the “one-hybrid fitness for binding NBS DNA” value is 0.228. Turning to VCNR, the “one-hybrid fitness for binding NBS DNA” value was at most 0.2. On to VCRR, for which the “one-hybrid fitness for binding NBS DNA” value is 0.246. For VRNR the value was 0.368. As for VRRR, the “one-hybrid fitness for binding NBS DNA” value worked out at 0.624.

As to VRVR, the “one-hybrid fitness for binding NBS DNA” value was at most 0.2.

In the case of TYNY, the “one-hybrid fitness for binding NBS DNA” value is at most 0.2.

VWLM: the “one-hybrid fitness for binding NBS DNA” value was at most 0.2. For RPGK the value was at most 0.2. As for RSHD, the “one-hybrid fitness for binding NBS DNA” value is at most 0.2. Take RFHR: the “one-hybrid fitness for binding NBS DNA” value is 0.305. In the case of RCHR, the “one-hybrid fitness for binding NBS DNA” value is 0.586. For the variant RSHR, the “one-hybrid fitness for binding NBS DNA” value is 0.476. As to RPHR, the “one-hybrid fitness for binding NBS DNA” value was at most 0.2. For RSHN, the “one-hybrid fitness for binding NBS DNA” value was at most 0.2. For LSID the value was at most 0.2; for YTWT, at most 0.2. On to SVNS, for which the “one-hybrid fitness for binding NBS DNA” value was at most 0.2.

On to PHLC, for which the “one-hybrid fitness for binding NBS DNA” value is at most 0.2. NPYT: the “one-hybrid fitness for binding NBS DNA” value was at most 0.2. On to QIQD, for which the “one-hybrid fitness for binding NBS DNA” value was at most 0.2.

QAQP: the “one-hybrid fitness for binding NBS DNA” value was at most 0.2. In the case of QIQN, the “one-hybrid fitness for binding NBS DNA” value was at most 0.2. For the variant QTQH, the “one-hybrid fitness for binding NBS DNA” value worked out at 0.346. For QAQR, the “one-hybrid fitness for binding NBS DNA” value is 0.506. For the variant QSQH, the “one-hybrid fitness for binding NBS DNA” value is 0.246. On to QAQN, for which the “one-hybrid fitness for binding NBS DNA” value was at most 0.2. In the case of QTQD, the “one-hybrid fitness for binding NBS DNA” value was at most 0.2. On to QTQR, for which the “one-hybrid fitness for binding NBS DNA” value worked out at 0.757.

For the variant QIQR, the “one-hybrid fitness for binding NBS DNA” value stood at 0.39. Take QSQN: the “one-hybrid fitness for binding NBS DNA” value is at most 0.2.

With QSQR, the “one-hybrid fitness for binding NBS DNA” value turned out to be 0.535. For SVRD the value was at most 0.2; for NSML, at most 0.2.

Turning to LLKM, the “one-hybrid fitness for binding NBS DNA” value is at most 0.2. As to MPSK, the “one-hybrid fitness for binding NBS DNA” value is at most 0.2. In the case of KHMV, the “one-hybrid fitness for binding NBS DNA” value is at most 0.2. Take QGQR: the “one-hybrid fitness for binding NBS DNA” value is at most 0.2. Take QKQR: the “one-hybrid fitness for binding NBS DNA” value came out at 0.67.

QKQG: the “one-hybrid fitness for binding NBS DNA” value is at most 0.2.

Turning to QDQR, the “one-hybrid fitness for binding NBS DNA” value is at most 0.2. With QCQR, the “one-hybrid fitness for binding NBS DNA” value amounted to 0.612. For QHQD, the “one-hybrid fitness for binding NBS DNA” value is at most 0.2. For QPQR the value was at most 0.2; for QHQR, 0.523; for QKQN, at most 0.2.

In the case of YKRT, the “one-hybrid fitness for binding NBS DNA” value is at most 0.2.

As for SATK, the “one-hybrid fitness for binding NBS DNA” value was at most 0.2. For TSAP the value was at most 0.2; for DITY, at most 0.2. Regarding QYQS, the “one-hybrid fitness for binding NBS DNA” value is 0.373. Regarding QYQT, the “one-hybrid fitness for binding NBS DNA” value was determined as 0.446. On to QYQG, for which the “one-hybrid fitness for binding NBS DNA” value was at most 0.2.

For the variant QYQM, the “one-hybrid fitness for binding NBS DNA” value was at most 0.2.

Take QYQP: the “one-hybrid fitness for binding NBS DNA” value was at most 0.2. For QYQY, the “one-hybrid fitness for binding NBS DNA” value is at most 0.2.

Take QHTQ: the “one-hybrid fitness for binding NBS DNA” value is at most 0.2. With IKPC, the “one-hybrid fitness for binding NBS DNA” value was at most 0.2. For QEEP the value was at most 0.2; for QTAE, at most 0.2. Turning to AHII, the “one-hybrid fitness for binding NBS DNA” value was at most 0.2. As for QTLG, the “one-hybrid fitness for binding NBS DNA” value is at most 0.2. Regarding QRKC, the “one-hybrid fitness for binding NBS DNA” value was 0.507. As to QSVC, the “one-hybrid fitness for binding NBS DNA” value is at most 0.2. For QKVC the value was at most 0.2. For QMKC the value was 0.383; for QMNC, at most 0.2. As to QRIC, the “one-hybrid fitness for binding NBS DNA” value came to 0.303. Turning to QKKC, the “one-hybrid fitness for binding NBS DNA” value amounted to 0.385. Regarding QRVC, the “one-hybrid fitness for binding NBS DNA” value was found to be 0.314.

On to QMVC, for which the “one-hybrid fitness for binding NBS DNA” value was at most 0.2. For QKIC the value was at most 0.2; for QLKC, 0.304; for QSKC, 0.367. For HLMG the value was at most 0.2; for TSYM, at most 0.2; for HDED, at most 0.2. In the case of PFKY, the “one-hybrid fitness for binding NBS DNA” value is at most 0.2. For LLIF the value was at most 0.2. With QCLE, the “one-hybrid fitness for binding NBS DNA” value is at most 0.2.

As for HMAT, the “one-hybrid fitness for binding NBS DNA” value was at most 0.2. CQKM: the “one-hybrid fitness for binding NBS DNA” value is at most 0.2. For RIAG the value was at most 0.2; for QPKC, at most 0.2. As to QTPC, the “one-hybrid fitness for binding NBS DNA” value was at most 0.2. Regarding QTVC, the “one-hybrid fitness for binding NBS DNA” value is at most 0.2. On to QCKC, for which the “one-hybrid fitness for binding NBS DNA” value was 0.452.

On to QHVC, for which the “one-hybrid fitness for binding NBS DNA” value was at most 0.2.

On to QHKC, for which the “one-hybrid fitness for binding NBS DNA” value is 0.367. As to QAKC, the “one-hybrid fitness for binding NBS DNA” value came to 0.349. Regarding QHYC, the “one-hybrid fitness for binding NBS DNA” value is at most 0.2. For the variant QTKC, the “one-hybrid fitness for binding NBS DNA” value was 0.53. Take KAAT: the “one-hybrid fitness for binding NBS DNA” value is at most 0.2.

For GLAF, the “one-hybrid fitness for binding NBS DNA” value was at most 0.2.

With PDTG, the “one-hybrid fitness for binding NBS DNA” value was at most 0.2. As to GSLV, the “one-hybrid fitness for binding NBS DNA” value is at most 0.2. Turning to QKWT, the “one-hybrid fitness for binding NBS DNA” value turned out to be 0.454. With QKWG, the “one-hybrid fitness for binding NBS DNA” value was at most 0.2. For QAWT the value was 0.297.

On to QKHT, for which the “one-hybrid fitness for binding NBS DNA” value came out at 0.549. For QKCY, the “one-hybrid fitness for binding NBS DNA” value is at most 0.2.

For QKCC, the “one-hybrid fitness for binding NBS DNA” value was at most 0.2.

With QKIT, the “one-hybrid fitness for binding NBS DNA” value came out at 0.363. For QKCT the value was 0.475; for QKHC, at most 0.2; for QKYT, 0.511. For QKPT, the “one-hybrid fitness for binding NBS DNA” value turned out to be 0.306.

For QKHM, the “one-hybrid fitness for binding NBS DNA” value was at most 0.2.

As to SRNN, the “one-hybrid fitness for binding NBS DNA” value is at most 0.2. Consider GDKC, for which the “one-hybrid fitness for binding NBS DNA” value was at most 0.2.

Consider RTGY, for which the “one-hybrid fitness for binding NBS DNA” value is at most 0.2. For ARHT the value was at most 0.2; for RTFI, at most 0.2. As to IIAL, the “one-hybrid fitness for binding NBS DNA” value is at most 0.2. With HVSG, the “one-hybrid fitness for binding NBS DNA” value is at most 0.2. Turning to PVMQ, the “one-hybrid fitness for binding NBS DNA” value was at most 0.2. With YSMW, the “one-hybrid fitness for binding NBS DNA” value is at most 0.2. In the case of LTAH, the “one-hybrid fitness for binding NBS DNA” value was at most 0.2. As to AHPT, the “one-hybrid fitness for binding NBS DNA” value was at most 0.2. On to QKST, for which the “one-hybrid fitness for binding NBS DNA” value was 0.526. With NKRT, the “one-hybrid fitness for binding NBS DNA” value was at most 0.2. QKLT: the “one-hybrid fitness for binding NBS DNA” value stood at 0.464. With QKSM, the “one-hybrid fitness for binding NBS DNA” value is at most 0.2.

As to QKGG, the “one-hybrid fitness for binding NBS DNA” value was at most 0.2. Regarding QKGM, the “one-hybrid fitness for binding NBS DNA” value was at most 0.2.

QKGT: the “one-hybrid fitness for binding NBS DNA” value stood at 0.566. Consider QKRT, for which the “one-hybrid fitness for binding NBS DNA” value was determined as 0.757. Consider DKRT, for which the “one-hybrid fitness for binding NBS DNA” value was at most 0.2. For QKLY the value was at most 0.2; for QKSG, at most 0.2.

The record behind these values is a collection of fitness landscapes (doi:10.1016/j.celrep.2020.107928).
